Screening results from PubChem.
Sampled rows, rich in hits. Any-hit rate of the full collection: about 3.8%.
Jurkat NFkB inh = inhibitors of the PMA/ionomycin-induced NF-kB reporter in Jurkat cells; 330,000 compounds, 0.53% hits; PMA/ionomycin-induced NF-kB luciferase reporter, luminescence; AID 435003; inhibition, % at 4 µM; in the data active = inhibition above about 50%
697 NFkB inh = inhibitors of the PMA/ionomycin-induced NF-kB reporter in 697 B cells; inhibition, % at 4 µM; AID 435022; 330,000 compounds, 0.33% hits; 697 B-cell NF-kB luciferase reporter, 16 h; in the data active = inhibition above about 35%
Gli-Sufu antag = antagonists of Gli-Sufu signaling; Sufu-KO-LIGHT fibroblasts, Gli luciferase reporter luminescence; inhibition, % at 5 µM; 340,000 compounds, 0.74% hits;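 active = inhibition above about 55%, limit read from the data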;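 also: 0% = DMSO-treated cells and 100% = wells with medium but no cells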
Shn3 inh set2 = reduces Shn3 3'UTR luciferase signal in osteoblasts | Clone20 osteoblast Shn3 3'UTR firefly luciferase, 24 h | inhibition, % at 12.5 µM | 360,000 compounds, 0.52% hits;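 active = mean inhibition of at least 75% with every replicate also reaching 75%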;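 also: 0% = median of neutral control wells and 100% = pilot-screen positive control compound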
Mdm2-MdmX inh = disrupts the human Mdm2-MdmX interaction; inhibition, % at 8 µM; AID 485346; SaOS-2 split-luciferase Mdm2/MdmX complementation, luminescence; 330,000 compounds, 3% hits; O15151+Q00987;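 active = inhibition of at least 50% at 8 µM in the primary screen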
Target sequence (O15151 whole entry, looked up): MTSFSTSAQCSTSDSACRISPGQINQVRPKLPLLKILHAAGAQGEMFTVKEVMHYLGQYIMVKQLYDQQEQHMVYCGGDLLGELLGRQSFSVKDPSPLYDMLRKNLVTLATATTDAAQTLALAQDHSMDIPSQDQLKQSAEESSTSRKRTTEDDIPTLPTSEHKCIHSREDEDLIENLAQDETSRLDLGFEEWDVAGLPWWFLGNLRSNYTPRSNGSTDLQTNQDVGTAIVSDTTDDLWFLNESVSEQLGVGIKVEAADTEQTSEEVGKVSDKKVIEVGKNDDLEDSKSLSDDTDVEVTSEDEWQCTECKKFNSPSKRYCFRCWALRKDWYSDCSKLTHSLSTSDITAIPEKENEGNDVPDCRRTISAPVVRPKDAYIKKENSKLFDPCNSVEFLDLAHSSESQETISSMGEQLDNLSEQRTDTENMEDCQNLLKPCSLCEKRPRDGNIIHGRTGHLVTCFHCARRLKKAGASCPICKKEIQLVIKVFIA
Target sequence (Q00987 whole entry, looked up): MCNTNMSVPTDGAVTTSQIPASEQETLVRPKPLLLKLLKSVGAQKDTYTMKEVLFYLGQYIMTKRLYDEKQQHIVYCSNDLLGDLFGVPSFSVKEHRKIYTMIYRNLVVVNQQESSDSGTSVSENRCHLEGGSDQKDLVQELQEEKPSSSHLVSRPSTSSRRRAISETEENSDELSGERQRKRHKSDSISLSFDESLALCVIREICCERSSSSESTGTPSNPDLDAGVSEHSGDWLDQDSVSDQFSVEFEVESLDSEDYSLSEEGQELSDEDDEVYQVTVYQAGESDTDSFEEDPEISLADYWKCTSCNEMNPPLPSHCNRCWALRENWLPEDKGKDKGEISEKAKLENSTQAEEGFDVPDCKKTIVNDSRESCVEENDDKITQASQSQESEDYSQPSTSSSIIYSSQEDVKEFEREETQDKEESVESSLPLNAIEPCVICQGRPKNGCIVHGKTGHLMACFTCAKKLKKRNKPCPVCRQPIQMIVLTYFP
Gli-Sufu confirm = confirmation of Gli-SUFU pathway antagonists; 2,500 compounds, 40% hits; shares compounds with Gli-Sufu antag; inhibition, % at 5 µM; AID 602428; Sufu-KO-LIGHT cells, Gli luciferase reporter, luminescence;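 active = mean inhibition at 5 µM reaching about 45%, limit read from the data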;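 also: plate controls were DMSO-treated cells for no effect and wells lacking cells for full effect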
Gli cytotox = cytotoxic in Gli-SUFU antagonist counter-screen | cytotoxicity, % at 5 µM | 2,500 compounds, 32% hits | shares compounds with Gli-Sufu antag | Sufu-KO-LIGHT cells cytotoxicity, ATP luminescence;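 active = mean cytotoxicity at 5 µM above about 25%, limit read from the data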;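 also: cells exposed to compound overnight for roughly 16 to 18 hours; plate controls were DMSO wells with cells for no effect and medium without cells for full effect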
Wnt3a counter = counter-screen for Gli-SUFU antagonists: Wnt3a reporter inhibition. inhibition, % at 6.25 µM. Wnt-LIGHT cells, Wnt3a-driven luciferase reporter, luminescence. AID 651995. 2,500 compounds, 20% hits. shares compounds with Gli-Sufu antag;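 active = mean inhibition above about 25%, limit read from the data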
* hit, by the source's call.

How did COc1ccc(-n2nc(C(=O)NCC(=O)N3CCCC3)c3ccccc3c2=O)cc1Cl do in these assays?
Jurkat NFkB inh: -12; 697 NFkB inh: 16; Gli-Sufu antag: -5; Shn3 inh set2: -15; Mdm2-MdmX inh: -44

Results for NC(=O)c1ccc(N2CCN(c3ccccc3O)CC2)c([N+](=O)[O-])c1 ?
Jurkat NFkB inh: 1; 697 NFkB inh: -23; Gli-Sufu antag: 26; Shn3 inh set2: 34; Mdm2-MdmX inh: 4

Results for O=C(c1cc(-c2ccco2)nc2ccccc12)N1CCN(c2ccc(F)cc2)CC1 ?
Jurkat NFkB inh: 0; 697 NFkB inh: -3; Gli-Sufu antag: 64*; Shn3 inh set2: 2; Mdm2-MdmX inh: -14; Gli-Sufu confirm: 21; Gli cytotox: 34*; Wnt3a counter: -42

What do the screens show for `CN(CC(=O)Nc1cccc(S(=O)(=O)NC2=NCCC2)c1)Cc1cccc(F)c1`?
Jurkat NFkB inh: 6; 697 NFkB inh: 16; Gli-Sufu antag: 1; Shn3 inh set2: 8; Mdm2-MdmX inh: -8

How did COc1ccc(N2CCN(C3CCCN(S(=O)(=O)c4ccc(C)cc4C)C3)CC2)cc1 (stereo not given) do in these assays?
Jurkat NFkB inh: 3; 697 NFkB inh: -31; Gli-Sufu antag: 60*; Shn3 inh set2: 44; Mdm2-MdmX inh: 9; Gli-Sufu confirm: 21; Gli cytotox: 7; Wnt3a counter: -17

Results for Cc1cccc(NC(=O)NCCc2c[nH]c3ccccc23)c1 ?
Jurkat NFkB inh: -25; 697 NFkB inh: -93; Gli-Sufu antag: 60*; Shn3 inh set2: -26; Mdm2-MdmX inh: 12; Gli-Sufu confirm: 6; Gli cytotox: 11; Wnt3a counter: -14

What do the screens show for `CC1(C)CC(N2CCN(Cc3ccccc3)CC2)=CC(=[N+]2CCCCC2)C1`?
Jurkat NFkB inh: 47; 697 NFkB inh: -15; Gli-Sufu antag: 79*; Shn3 inh set2: 82; Mdm2-MdmX inh: 36; Gli-Sufu confirm: 85*; Gli cytotox: 34*; Wnt3a counter: 39*

Results for O=C(Nc1cccnc1Cl)c1cccs1 ?
Jurkat NFkB inh: 12; 697 NFkB inh: 6; Gli-Sufu antag: -12; Shn3 inh set2: -10; Mdm2-MdmX inh: 17

Results for CCN(CC(=O)Nc1ccccc1OC)C(=O)c1ccc(NS(=O)(=O)c2ccc(C(C)=O)cc2)cc1 ?
Jurkat NFkB inh: 7; 697 NFkB inh: 14; Gli-Sufu antag: -1; Shn3 inh set2: -2; Mdm2-MdmX inh: 25

What do the screens show for `O=C(CCC1CCCCC1)Nc1cccnc1`?
Jurkat NFkB inh: -25; 697 NFkB inh: 4; Gli-Sufu antag: 56*; Shn3 inh set2: -7; Mdm2-MdmX inh: -8; Gli-Sufu confirm: 19; Gli cytotox: -9; Wnt3a counter: -22

How did COc1ccc(C2/C=C\CN3CCC[C@H]3C(=O)N2Cc2ccc(F)cc2)cc1 (stereo not given in full) do in these assays?
697 NFkB inh: 10; Gli-Sufu antag: 2; Shn3 inh set2: 18; Mdm2-MdmX inh: -2

Results for C=CCn1nc(C(=O)N2CCOCC2)cc1-c1sc(NC(=O)c2ccccc2)nc1C ?
Shn3 inh set2: 70

What do the screens show for `CN(C)S(=O)(=O)c1ccc(S(=O)(=O)N2CCCC(C(=O)NC3CCCC3)C2)cc1` (stereo not given)?
Jurkat NFkB inh: 16; 697 NFkB inh: -8; Gli-Sufu antag: 70*; Shn3 inh set2: 69; Mdm2-MdmX inh: 4; Gli-Sufu confirm: 28; Gli cytotox: 33*; Wnt3a counter: 3

What do the screens show for `CCOc1ccc(CN(C)c2ccc(S(=O)(=O)N3CCN(C)CC3)cc2[N+](=O)[O-])cc1OC`?
Jurkat NFkB inh: -4; 697 NFkB inh: -37; Gli-Sufu antag: 59*; Shn3 inh set2: 80; Mdm2-MdmX inh: -11; Gli-Sufu confirm: 25; Gli cytotox: 9; Wnt3a counter: 5

What do the screens show for `Cc1[nH]c(C)c(S(=O)(=O)N(Cc2ccccc2)C(C)(C)C)c1C(=O)N1CCCC1`?
Jurkat NFkB inh: -3; 697 NFkB inh: -22; Gli-Sufu antag: 3; Shn3 inh set2: 22; Mdm2-MdmX inh: 10
